Inhibition data for 108 molecules are collected here from PubChem BioAssay AID693 (University of Pittsburgh Molecular Library Screening Center, 2007).

What is called inhibition is the change of the read-out against control, counted positive when it falls.

Out of some 97,000 compounds screened, about 130 (0.13%) were called active. Many of the other results were omitted from the sample, so actives are more common in it than they were. Unmarked numbers belong to inactive results. No stated cut-off is given here; in the data, active means inhibition above about 34% (passing the limit was not always enough); inactive means the rest.

In the assay the target is Serine/threonine-protein kinase PLK1 (Homo sapiens) (UniProt P53350). Briefly: blockers of phosphopeptide binding to Plk1 PBD – biochemical, fluorescence polarization, primary screen (AID 693). As to conditions: stronger effect = higher value,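 tested at about 20 µM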. Background: Polarisation of emitted light reports the rotation of a fluorescent probe.
Sequence of Serine/threonine-protein kinase PLK1 (Homo sapiens) (P53350 whole entry, looked up): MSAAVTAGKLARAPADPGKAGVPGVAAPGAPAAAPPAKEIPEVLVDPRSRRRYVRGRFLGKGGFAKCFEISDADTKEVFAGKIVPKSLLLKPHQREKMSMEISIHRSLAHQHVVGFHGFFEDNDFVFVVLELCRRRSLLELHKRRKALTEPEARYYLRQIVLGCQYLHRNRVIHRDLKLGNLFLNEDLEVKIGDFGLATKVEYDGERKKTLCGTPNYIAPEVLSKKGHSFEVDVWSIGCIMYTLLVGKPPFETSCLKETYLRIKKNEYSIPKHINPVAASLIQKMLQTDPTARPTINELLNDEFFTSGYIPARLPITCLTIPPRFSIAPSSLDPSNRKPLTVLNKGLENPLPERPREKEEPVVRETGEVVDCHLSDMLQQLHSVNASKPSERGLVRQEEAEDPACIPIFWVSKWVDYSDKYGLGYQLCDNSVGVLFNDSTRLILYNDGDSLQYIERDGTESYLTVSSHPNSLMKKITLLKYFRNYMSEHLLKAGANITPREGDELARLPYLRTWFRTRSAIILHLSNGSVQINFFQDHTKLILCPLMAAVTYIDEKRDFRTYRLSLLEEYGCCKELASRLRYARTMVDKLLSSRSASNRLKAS
For the molecule `Cc1cccc(CCNS(=O)(=O)c2ccc(S(=O)(=O)NC3CCCC3)cc2)c1`, the inhibition was -16.4%.

As to `COc1ccc(C(C)=O)cc1CN1C(=O)NC2(CCCCC2C)C1=O` (stereo not drawn), the inhibition is 3.66%.

`Cc1noc(/C=C/c2ccco2)c1S(=O)(=O)N1CCC(C(=O)N2CCc3ccccc32)CC1`: the inhibition was -18.1%.

Consider `N#Cc1ccccc1CN1C(=O)S/C(=C/c2cccn2-c2cccc(C(=O)O)c2)C1=O`, for which the inhibition is -6.67%.

On to `C/C(=N\NC(=O)c1ccccc1C)c1ccc(N2CCOCC2)cc1`, for which the inhibition is -3.42%.

Take `Cc1nn(C)cc1C(=O)NNC(=S)Nc1ccc(Cl)cc1`: the inhibition is -11.1%.

Consider `O=C(O)C1CC=CCC1C(=O)Nc1ccccc1C(=O)N1CCN(c2ccccc2)CC1` (stereo not drawn), for which the inhibition is 2.13%.

For the molecule `COCCOC(=O)c1sc(=S)n(CCOC)c1N`, the inhibition was -9.37%.

`N#Cc1nc(-c2ccc(OCc3ccccc3)cc2)oc1NCCCN1CCOCC1`: the inhibition was -11.4%.

Consider `Cc1cnc(NC(=O)C2CCCC2)s1`, for which the inhibition is -23.2%.

For `CC(C)(C)NS(=O)(=O)c1ccc(NC(=O)NC2CCCCC2)cc1`, the inhibition was -21.3%.

For `Clc1ccc(-c2cc(COc3ccccc3)no2)cc1Cl`, the inhibition was -15.4%.

With `CCCCCN1CC(O)=C(c2ccccc2)C1=N`, the inhibition is -1.22%.

Consider `O=C(Nc1ccccc1)OCc1cn(-c2ccc(Cl)cc2)nn1`, for which the inhibition is 6.75%.

Turning to `O=C(OCc1cn(-c2ccc(Cl)c(Cl)c2)nn1)c1ccccc1Cl`, the inhibition is 1.36%.

For `CC1CC(C)CN(S(=O)(=O)c2cccc(C(=O)N3C(=O)c4cccc(N)c4C3=O)c2)C1` (stereo not drawn), the inhibition is 24.3%.

`CC(C)OC(=O)c1c(NC(=O)c2ccco2)sc2c1CCCC2`: the inhibition is -34.8%.

For `O=C(N/N=C/c1ccc(O)c(O)c1)C1c2ccccc2Oc2ccccc21`, the inhibition is -30.1%.

For the molecule `Cc1csc2ncc(C(=O)N(Cc3ccccc3)c3ccccn3)c(=O)n12`, the inhibition is -14.3%.

As to `CC1CCCN(C(C(=O)Nc2ccc(C(C)C)cc2)c2ccc3c(c2)OCO3)C1` (stereo not drawn), the inhibition is -23.5%.

Regarding `COc1cc(C(=O)OC(C)C(=O)NCC2CCCCC2)cc(NC(=O)c2ccco2)c1OC` (stereo not drawn), the inhibition was 2.04%.

Turning to `O=C1c2ccccc2C(=O)c2c1cccc2N1CCN(Cc2ccccc2)CC1`, the inhibition was -20.8%.

In the case of `CC(=O)c1ccc2c(ccc3ccccc32)c1`, the inhibition was -3.5%.

As for `O=[N+]([O-])c1ccc(NCCCN2CCOCC2)c(Cl)c1`, the inhibition was -38.6%.

For `COc1ccccc1NC(=O)CC(NCCN(C)C)C(=O)O` (stereo not drawn), the inhibition was 0.85%.

Regarding `CCOC(=O)c1c(-c2ccccc2)csc1NC(=S)NC(=O)c1ccccc1`, the inhibition was 12%.

Take `Cc1ccc(NC(=O)Nc2ccc3oc(C)nc3c2)cc1`: the inhibition was 8.59%.

For `O=C(CCc1ccccc1)NCc1cccnc1`, the inhibition is 22.9%.

Turning to `COc1ccc2c(Cl)c(C(=O)NCc3ccco3)sc2c1`, the inhibition was -10.8%.

With `CC1(C)Cc2cccc(OCC(N)=O)c2O1`, the inhibition is 0.26%.

As to `O=C(Nc1ccc(Cl)cc1)c1cc2nc(C3CC3)cc(C(F)(F)F)n2n1`, the inhibition is 6.19%.

With `Cc1nn(CCOc2ccccc2)c(=O)n1-c1ccccc1F`, the inhibition was 8.4%.

Regarding `Brc1ccc(/C=N/N2CCN(C3c4ccccc4-c4ccccc43)CC2)s1`, the inhibition was -17.6%.

Turning to `Cc1cc(C)c(S(=O)(=O)c2ccccc2)c(OC(=O)c2c(F)cccc2Cl)n1`, the inhibition was -3.99%.

In the case of `COC(=O)c1sccc1NC(=O)CCC1CCCC1`, the inhibition was -8.56%.

Consider `Cn1c(Cc2cccc3ccccc23)nnc1SCC(=O)N1CCN(c2cccc(Cl)c2)CC1`, for which the inhibition is 23.1%.

Consider `CS(=O)(=O)N(CC(=O)N1CCN(c2ccc(F)cc2)CC1)C1CCCCC1`, for which the inhibition is -6.27%.

As to `CCC(C)n1c(-c2cc(OC)c(OC)c(OC)c2)nc2nc3ccccc3nc21` (stereo not drawn), the inhibition was 14.5%.

With `COC(=O)c1ccc(Cc2ccccc2)o1`, the inhibition is -14.5%.

Consider `CN(C)C(CNC(=O)CCCOc1ccccc1)c1ccco1` (stereo not drawn), for which the inhibition was -20%.

In the case of `C/C(=N\NC(=O)c1ccc(C)cc1)C1C(=O)c2ccccc2C1=O`, the inhibition was -15.6%.

Regarding `Cn1c(N)c(C(=O)COC(=O)C23CC4CC(CC(C4)C2)C3)c(=O)n(C)c1=O`, the inhibition was -3.11%.

Regarding `CCOC(=O)C1CSC(CC(=O)Nc2ccc(OCC)cc2)C(=O)N1` (stereo not drawn), the inhibition was 13.9%.

As to `CCOC(=O)c1cc2n(c1N)-c1ccccc1C2=O`, the inhibition is 45.1% (active).

In the case of `COCc1cc(C)nc2sc(C(=O)NC3CCCCC3)c(N)c12`, the inhibition is -36.6%.

With `COc1cccc(N2CCN(C(=O)Nc3ccc4c(c3)NC(=O)CO4)CC2)c1`, the inhibition is 16.5%.

On to `CCCCOc1ccc(N(CC(=O)NCC2CCCO2)C(=O)CCC(=O)Nc2cc(C)ccn2)cc1` (stereo not drawn), for which the inhibition is -5.72%.

Turning to `COc1ccc(-c2oc(/N=C/N3CCCC3)c(C#N)c2-c2ccc(OC)cc2)cc1`, the inhibition was -15.2%.

For the molecule `COC(=O)c1ccc(C(=O)OC)c(NC(=S)N2CCCCC2)c1`, the inhibition is -20.3%.

Regarding `COC(=O)c1c(-c2cccs2)csc1NC(=O)CSc1ncnc2sc(C)c(C)c12`, the inhibition is -2.76%.

`CC1CCN(C(=O)c2cc3nc(C4CC4)cc(C(F)(F)F)n3n2)CC1`: the inhibition was -4.74%.

In the case of `CCC(=O)NC(Nc1nc2ccc(C)cc2s1)(C(=O)OC)C(F)(F)F` (stereo not drawn), the inhibition was -11.3%.

As to `CC(C)CCNC(=O)Cn1c(=O)oc2cc(S(=O)(=O)N3CC(C)CC(C)C3)ccc21` (stereo not drawn), the inhibition was -16.6%.

Regarding `O=c1c2c(nc3nc[nH]n13)CCC2`, the inhibition is 7.34%.

`Cc1nnc(SCC(=O)N/N=C/c2cn(-c3ccccc3)nc2-c2ccc(F)cc2)n1-c1ccccc1`: the inhibition was -7.66%.

As for `CCN(CC)CCN1C(=O)C(=O)/C(=C(/O)c2cnn(-c3ccccc3)c2C)C1c1cccs1` (stereo not drawn), the inhibition is -7.79%.

Turning to `COc1ccc(C(=O)Nc2ccc(CN3CCOCC3)cc2)cc1`, the inhibition was -5.41%.

In the case of `CCCc1ccc(OCc2ccc(C(=O)N/N=C/c3cccc([N+](=O)[O-])c3)o2)c(OC)c1`, the inhibition is -2.94%.

As to `Cc1ccc(S(=O)(=O)Oc2ccc(/C=N/NC(=O)c3c(Cl)cnn3C)cc2)cc1`, the inhibition is 14.5%.

As to `COc1ccc(NS(=O)(=O)c2ccc(NC(=S)NC(=O)CC(C)C)cc2)cc1`, the inhibition is 3.41%.

`Cc1ccc(NC(=O)N2CCC(O)(c3cccnc3)CC2)cc1`: the inhibition was 2.21%.

For `N#CCSc1nc2ccc(N3CCOCC3)cc2c(=O)n1CCc1ccccc1`, the inhibition was -3.34%.

For `COCCCNCC(=O)Nc1sc(C)c(C)c1C(=O)OC`, the inhibition is -27.8%.

As for `Cn1cnc([N+](=O)[O-])c1Sc1ccccc1`, the inhibition was -10.6%.

On to `O=C(Nc1cc2c3c(c1)C1CCCC1CN3CC1CCCC21)c1ccc([N+](=O)[O-])cc1` (stereo not drawn), for which the inhibition is -24.1%.

In the case of `O=C(Cc1ccc(S(=O)(=O)N2CCCC2)s1)NC1CCCCCC1`, the inhibition is -9.65%.

As for `Nc1ccccc1SCc1cc([N+](=O)[O-])cc2c1OCOC2`, the inhibition was 17.1%.

Regarding `O=C(c1ccco1)N1CCN(C(=O)C2CCCN(S(=O)(=O)c3cccc4nsnc34)C2)CC1` (stereo not drawn), the inhibition was -29.8%.

Consider `CCOC(=O)CNC(=O)CSc1nc2cccnc2n1CC`, for which the inhibition was 7.16%.

With `Cc1nc2c(-c3ccc(F)cc3)c(C)nn2c(C)c1CCC(=O)NCc1ccco1`, the inhibition was 2.38%.

As for `Cc1ccccc1NC(=O)c1ccccc1NS(=O)(=O)c1cccc2cccnc12`, the inhibition is 4.72%.

Turning to `Cc1[nH]c(=O)c(C(=O)/C=C/c2ccccc2)c2c1CCCC2`, the inhibition is -8.98%.

Regarding `CCC(C)c1ccc(O)c(/C=N/O)c1` (stereo not drawn), the inhibition was 8.06%.

As for `Cc1ccc(-n2nc(N)c3c(=O)oc(N(C)C)nc32)cc1`, the inhibition is 13.8%.

For `O=C(CCc1ccc(S(=O)(=O)NC2CCCCC2)cc1)NCc1ccccc1`, the inhibition was 10.4%.

Consider `CO/N=C(/CS(=O)(=O)c1ccc(Br)cc1)c1ccc(OC)cc1`, for which the inhibition was 2.77%.

As to `CCCCCCC(=O)Nc1nc(C)c(-c2csc(Nc3cccc(OC)c3)n2)s1`, the inhibition is -14.7%.

Take `Cn1c(Cn2nnc3ccccc32)nnc1SCC(=O)c1ccccc1F`: the inhibition is -16.2%.

Regarding `O=C(Nc1ccccc1-c1nnn(CC(=O)N2CCCc3ccccc32)n1)c1cccc(Cl)c1`, the inhibition was -7.34%.

`O=C(NCCOc1ccccc1)c1ccccc1`: the inhibition is -20.9%.

`CCC1(C)Cc2c(sc3nnn(CC(=O)Nc4ccc(Cl)cc4)c(=O)c23)CO1` (stereo not drawn): the inhibition is -26.3%.

On to `CCOc1cc(/C=C2/N=C(c3ccc(C(C)(C)C)cc3)OC2=O)cc(Cl)c1OS(C)(=O)=O`, for which the inhibition was -6.59%.

For `O=C1CC(C(F)(F)C(F)(F)C(F)(F)C(F)(F)F)=Nc2ccccc2N1`, the inhibition was 5.5%.

Regarding `CCCC(O)(c1ccc(OC)cc1)C(CN(C)C)c1ccccc1` (stereo not drawn), the inhibition was 3.1%.

With `Cc1c(NC(=O)CCCOc2ccccc2)cccc1[N+](=O)[O-]`, the inhibition was 6.93%.

Consider `Cc1nn(Cc2ccccc2)c2c1C(c1ccccc1)C(C#N)=C(N)O2` (stereo not drawn), for which the inhibition was 17%.

For `COC(=O)c1nc2ccccc2s1`, the inhibition was -0.85%.

Take `Cc1nn(C)cc1/C=C1\CCC/C(=C\c2cn(C)nc2C)C1=O`: the inhibition was -18.6%.

With `COc1cc(/C=C2/C(=O)ON=C2C)ccc1OCc1ccccc1F`, the inhibition was -10.3%.

For the molecule `O=C(Cn1cc(-c2nnnn2-c2ccc(Cl)cc2)c(=O)c2ccccc21)c1ccccc1`, the inhibition was 6.2%.

As to `COc1ccc(CCN(C(=O)COc2ccccc2)c2nc(-c3ccccc3)cs2)cc1OC`, the inhibition is -9.73%.

Take `C=CCn1c(N)cc(=O)nc1SCC(=O)Nc1cccc2ccccc12`: the inhibition is 15.4%.

`C=C(Cl)COC(=O)C1C2C=CC(C2)C1C(=O)O` (stereo not drawn): the inhibition was 3.3%.

In the case of `N#Cc1ccsc1NC(=O)CN1CCCCC1`, the inhibition is -12.8%.

`CCS(=O)(=O)Nc1ccc(C2=NN(S(=O)(=O)c3ccc(F)cc3)C(c3ccco3)C2)cc1` (stereo not drawn): the inhibition was 11%.

Take `COc1ccc(-c2nn(-c3ccccc3)cc2C(=O)Nc2nccs2)cc1OC`: the inhibition was 3.37%.

Regarding `CCOc1ccc(CN2CCCN(C)CC2)cc1`, the inhibition is -6.01%.

On to `CC(=O)c1ccc(Cc2ncc(C(F)(F)F)cc2Cl)s1`, for which the inhibition was 25.2%.

For `CC1(C)CC(=O)C=C(NCCCNC2CCCCC2)C1`, the inhibition is -8.28%.

In the case of `O=C(NC1CCCC1)C(c1ccccn1)N(C(=O)c1csnn1)C1CCCC1` (stereo not drawn), the inhibition is -11.5%.

Consider `COc1ccccc1-c1n[nH]c2c1[C@H](C)CC[C@H]2C(C)C`, for which the inhibition was -16.8%.

As to `O=C(CCCn1c(SCC(=O)c2ccccc2)nc2ccccc2c1=O)NCC1CCCO1` (stereo not drawn), the inhibition is 8.37%.

For the molecule `CCOC(=O)C(=O)Nc1nc(-c2ccccc2)c(CC)s1`, the inhibition is 12.1%.

Take `COc1ccc(N2CCN(C(=O)CNC(=O)c3ccc(C(C)(C)C)cc3)CC2)cc1`: the inhibition was -1.88%.

In the case of `CC(C)Oc1ccc(CCc2n[nH]c(=S)n2Cc2ccccc2)cc1`, the inhibition is -2.84%.

Take `Cc1nc(-c2ccccc2)sc1-c1nc(-c2ccccc2)ncc1S(=O)(=O)c1ccccc1`: the inhibition was -7.34%.

As to `O=c1c([N+](=O)[O-])cc(C(F)(F)F)cn1Cc1cccc(Cl)c1`, the inhibition was 2.97%.

For the molecule `Cc1ccc(OC(=O)c2ccccc2C(=O)OCC(F)(F)C(F)F)cc1`, the inhibition is -16.7%.
